Holding throughout (conditions): mRNA level, 48 h; actives raise or lower the signal
Read-out in assay [1]: Insulin Like Growth Factor 1 (IGF1), IGF1 (gene 3479)
Put plainly: LTEA_HepaRG_IGF1: Life Technologies and Expression Analysis (LTEA) Assay for Insulin Like Growth Factor 1 (IGF1) using HepaRG (AID 2283506). An outline of the steps:
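Differentiated human HepaRG cells were dosed for 48 h in serum-free induction medium with 0.5% DMSO, eight half-log concentrations up to 100 uM, in duplicate. IGF1 mRNA was quantified by qRT-PCR normalized to ACTB, GAPDH, POLR2A; bidirectional fitting versus DMSO.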

Read-out in assay [2]: Intercellular Adhesion Molecule 1 (ICAM1), ICAM1 (gene 3383)
Put plainly: LTEA_HepaRG_ICAM1: Life Technologies and Expression Analysis (LTEA) Assay for Intercellular Adhesion Molecule 1 (ICAM1) using HepaRG (AID 2283507). An outline of the steps:
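Differentiated HepaRG cells in serum-free induction medium were exposed in duplicate for 48 h to eight half-log concentrations up to 100 uM in 0.5% DMSO. Transcript levels were measured by qRT-PCR normalized to ACTB, GAPDH and POLR2A; bidirectional fits relative to DMSO.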

Read-out in assay [3]: Insulin-like growth factor-binding protein 1 (IGFBP1), IGFBP1 (gene 3484)
Put plainly: LTEA_HepaRG_IGFBP1: Life Technologies and Expression Analysis (LTEA) Assay for Insulin-like growth factor-binding protein 1 (IGFBP1) using HepaRG (AID 2283508). An outline of the steps: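 Differentiated human HepaRG cells in serum-free induction medium were exposed in duplicate for 48 h to eight concentrations, top 100 uM with half-log dilutions, in 0.5% DMSO. Transcript levels came from qRT-PCR normalised to ACTB, GAPDH and POLR2A, fitted bidirectionally against DMSO.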

Read-out in assay [4]: Interleukin 6 (IL6), IL6 (gene 3569)
Put plainly: LTEA_HepaRG_IL6: Life Technologies and Expression Analysis (LTEA) Assay for Interleukin 6 (IL6) using HepaRG (AID 2283509). In outline:
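Differentiated human HepaRG cells, plated 48 h then switched to serum-free induction medium, were exposed in duplicate for 48 h to eight half-log concentrations up to 100 uM in 0.5% DMSO. IL6 mRNA measured by qRT-PCR, normalized to ACTB/GAPDH/POLR2A.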

Read-out in assay [5]: Interleukin 6 Receptor (IL6R), IL6R (gene 3570)
Put plainly: LTEA_HepaRG_IL6R: Life Technologies and Expression Analysis (LTEA) Assay for Interleukin 6 Receptor (IL6R) using HepaRG (AID 2283510).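 As to AC50: TaqMan qRT-PCR signal normalized to ACTB GAPDH and POLR2A housekeeping genes.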 An outline of the steps: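 Differentiated human HepaRG cells, plated 48 h then switched to serum-free induction medium, were dosed in duplicate for 48 h at eight half-log concentrations up to 100 uM in 0.5% DMSO. IL6R mRNA quantified by qRT-PCR, normalized to ACTB/GAPDH/POLR2A; bidirectional fit versus DMSO.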

Read-out in assay [6]: Keratin 19 (KRT19), KRT19 (gene 3880)
Put plainly: LTEA_HepaRG_KRT19: Life Technologies and Expression Analysis (LTEA) Assay for Keratin 19 (KRT19) using HepaRG (AID 2283512). In outline:
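Differentiated human HepaRG cells, plated 48 h, were exposed in duplicate for 48 h in serum-free induction medium to eight half-log concentrations up to 100 uM in 0.5% DMSO. KRT19 mRNA was quantified by qRT-PCR, normalized to ACTB, GAPDH and POLR2A, and fitted bidirectionally versus DMSO.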

Read-out in assay [7]: JUN Transcription Factor, JUN (gene 3725)
Put plainly: LTEA_HepaRG_JUN: Life Technologies and Expression Analysis (LTEA) Assay for JUN Transcription Factor using HepaRG (AID 2283513). An outline of the steps: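 Differentiated HepaRG cells were exposed to chemicals for 48 h in serum-free induction medium, 8 concentrations from 100 uM in half-log steps, 0.5% DMSO vehicle, in duplicate. JUN mRNA was quantified by TaqMan qRT-PCR, normalized to ACTB, GAPDH, POLR2A.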

Read-out in assay [8]: Lipase C (LIPC), LIPC (gene 3990)
The experiment in a line: LTEA_HepaRG_LIPC: Life Technologies and Expression Analysis (LTEA) Assay for Lipase C (LIPC) using HepaRG (AID 2283514). In outline: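 Differentiated human HepaRG cells in serum-free induction medium were exposed in duplicate for 48 h to eight concentrations (top 100 uM, half-log steps, 0.5% DMSO). LIPC mRNA was quantified by TaqMan qRT-PCR, normalized to ACTB, GAPDH and POLR2A, with bidirectional fitting versus DMSO.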

Read-out in assay [9]: Lipoprotein lipase (LPL), LPL (gene 4023)
The experiment in a line: LTEA_HepaRG_LPL: Life Technologies and Expression Analysis (LTEA) Assay for Lipoprotein lipase (LPL) using HepaRG (AID 2283515). An outline of the steps:
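Differentiated human HepaRG cells in serum-free induction medium were exposed in duplicate for 48 h to eight half-log concentrations (top 100 uM) in 0.5% DMSO. LPL mRNA was quantified by TaqMan qRT-PCR, normalized to ACTB, GAPDH and POLR2A.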

Read-out in assay [10]: MicroRNA 122 (MIR122), gene 406906
The experiment in a line: LTEA_HepaRG_MIR122: Life Technologies and Expression Analysis (LTEA) Assay for MicroRNA 122 (MIR122) using HepaRG (AID 2283516). Also: the transcript read is the microRNA miR-122. In outline: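 Differentiated human HepaRG cells were exposed 48 h in serum-free induction medium to eight half-log concentrations (top 100 uM, 0.5% DMSO). Transcript level was measured by TaqMan qRT-PCR, normalized to ACTB, GAPDH and POLR2A, and fitted bidirectionally versus DMSO.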

Read-out in assay [11]: matrix metalloproteinase-10 (MMP10), MMP10 (gene 4319)
The experiment in a line: LTEA_HepaRG_MMP10: Life Technologies and Expression Analysis (LTEA) Assay for matrix metalloproteinase-10 (MMP10) using HepaRG (AID 2283517). In outline:
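HepaRG, collagen I, ~100,000 cells/well; serum-free induction medium; 48 h exposure, duplicate, 8-pt half-log to 100 uM, 0.5% DMSO. Readout: TaqMan qRT-PCR, normalized to ACTB/GAPDH/POLR2A; bidirectional fit vs DMSO.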

Read-out in the next assay: MYC, MYC (gene 4609)
Put plainly: LTEA_HepaRG_MYC: Life Technologies and Expression Analysis (LTEA) Assay for MYC using HepaRG (AID 2283518). In outline:
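Differentiated human HepaRG cells, plated 48 h then switched to serum-free induction medium, were exposed in duplicate for 48 h to 8-point half-log series up to 100 uM in 0.5% DMSO. MYC mRNA measured by qRT-PCR, normalized to ACTB/GAPDH/POLR2A.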

Read-out in assay [12]: Paternally Expressed 10 (PEG10), PEG10 (gene 23089)
Put plainly: LTEA_HepaRG_PEG10: Life Technologies and Expression Analysis (LTEA) Assay for Paternally Expressed 10 (PEG10) using HepaRG (AID 2283520). In outline:
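Differentiated HepaRG cells, plated 48 h then switched to serum-free induction medium, were exposed in duplicate for 48 h to eight half-log concentrations topping at 100 uM in 0.5% DMSO. PEG10 mRNA was quantified by TaqMan qRT-PCR, normalised to ACTB, GAPDH and POLR2A.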

Read-out in assay [13]: Nuclear factor NF-kappa-B p105 subunit (Homo sapiens) (UniProt P19838)
Put plainly: LTEA_HepaRG_NFKB1: Life Technologies and Expression Analysis (LTEA) Assay for Nuclear Factor Kappa B Subunit 1 (NFKB1) using HepaRG (AID 2283521).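 Also: TaqMan qRT-PCR transcript normalised to ACTB GAPDH and POLR2A housekeeping genes.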 An outline of the steps: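 NFKB1 transcript was measured by TaqMan qRT-PCR on Fluidigm arrays, normalised to three housekeeping genes and fitted in both directions against 0.5% DMSO. HepaRG cells were dosed in duplicate for 48 h in serum-free induction medium, eight half-log steps from 100 uM.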

Read-out in assay [14]: Protein phosphatase 2A (PPP2R4), PTPA (gene 5524)
The experiment in a line: LTEA_HepaRG_PPP2R4: Life Technologies and Expression Analysis (LTEA) Assay for Protein phosphatase 2A (PPP2R4) using HepaRG (AID 2283522). In outline: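 Differentiated HepaRG cells in serum-free induction medium were exposed in duplicate for 48 h to eight concentrations, top 100 uM with half-log dilutions, in 0.5% DMSO. PPP2R4 mRNA was quantified by TaqMan qRT-PCR, normalized to ACTB, GAPDH and POLR2A.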

Read-out in assay [15]: Phosphatase and tensin (PTEN), PTEN (gene 5728)
The experiment in a line: LTEA_HepaRG_PTEN: Life Technologies and Expression Analysis (LTEA) Assay for Phosphatase and tensin (PTEN) using HepaRG (AID 2283523). In outline:
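Differentiated human HepaRG cells, plated 48 h then switched to serum-free induction medium, were exposed in duplicate for 48 h to eight half-log concentrations up to 100 uM in 0.5% DMSO. PTEN mRNA measured by TaqMan qRT-PCR, normalized to ACTB/GAPDH/POLR2A, bidirectional fit versus DMSO.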

Read-out in assay [16]: solute carrier (SLC22A1), SLC22A1 (gene 6580)
The experiment in a line: LTEA_HepaRG_SLC22A1: Life Technologies and Expression Analysis (LTEA) Assay for solute carrier (SLC22A1) using HepaRG (AID 2283524). In outline:
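Human HepaRG cells were plated 48 h, switched to serum-free induction medium, then exposed in duplicate for 48 h to 8-point half-log series from 100 uM in 0.5% DMSO. SLC22A1 mRNA measured by qRT-PCR, normalized to ACTB/GAPDH/POLR2A, fitted bidirectionally versus DMSO.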

Read-out in assay [17]: Pyruvate Dehydrogenase Kinase 4 (PDK4), PDK4 (gene 5166)
Put plainly: LTEA_HepaRG_PDK4: Life Technologies and Expression Analysis (LTEA) Assay for Pyruvate Dehydrogenase Kinase 4 (PDK4) using HepaRG (AID 2283525). In outline: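 Differentiated human HepaRG cells, pre-cultured 48 h, were exposed in duplicate for 48 h in serum-free induction medium to eight half-log concentrations up to 100 uM in 0.5% DMSO. PDK4 mRNA was quantified by qRT-PCR, normalized to ACTB, GAPDH and POLR2A, bidirectional fitting versus DMSO.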

Read-out in assay [18]: matrix metalloproteinase-3 (MMP3), MMP3 (gene 4314)
Put plainly: LTEA_HepaRG_MMP3: Life Technologies and Expression Analysis (LTEA) Assay for matrix metalloproteinase-3 (MMP3) using HepaRG (AID 2283519). An outline of the steps:
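Differentiated human HepaRG cells, plated 48 h on collagen I, were exposed in duplicate for 48 h in serum-free induction medium to eight half-log concentrations up to 100 uM in 0.5% DMSO. MMP3 mRNA was quantified by TaqMan qRT-PCR, normalised to ACTB, GAPDH and POLR2A.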

Structures are written as SMILES. The source made the active and inactive calls. The calls were made as follows: active = hit-call score of the fitted dose curve at least 0.9, where 1 is the maximum; inactive = score below 0.9.

The term AC50 denotes the concentration at which the activity in the assay is half-maximal.

Sequence of Nuclear factor NF-kappa-B p105 subunit (Homo sapiens) (P19838 whole entry, looked up): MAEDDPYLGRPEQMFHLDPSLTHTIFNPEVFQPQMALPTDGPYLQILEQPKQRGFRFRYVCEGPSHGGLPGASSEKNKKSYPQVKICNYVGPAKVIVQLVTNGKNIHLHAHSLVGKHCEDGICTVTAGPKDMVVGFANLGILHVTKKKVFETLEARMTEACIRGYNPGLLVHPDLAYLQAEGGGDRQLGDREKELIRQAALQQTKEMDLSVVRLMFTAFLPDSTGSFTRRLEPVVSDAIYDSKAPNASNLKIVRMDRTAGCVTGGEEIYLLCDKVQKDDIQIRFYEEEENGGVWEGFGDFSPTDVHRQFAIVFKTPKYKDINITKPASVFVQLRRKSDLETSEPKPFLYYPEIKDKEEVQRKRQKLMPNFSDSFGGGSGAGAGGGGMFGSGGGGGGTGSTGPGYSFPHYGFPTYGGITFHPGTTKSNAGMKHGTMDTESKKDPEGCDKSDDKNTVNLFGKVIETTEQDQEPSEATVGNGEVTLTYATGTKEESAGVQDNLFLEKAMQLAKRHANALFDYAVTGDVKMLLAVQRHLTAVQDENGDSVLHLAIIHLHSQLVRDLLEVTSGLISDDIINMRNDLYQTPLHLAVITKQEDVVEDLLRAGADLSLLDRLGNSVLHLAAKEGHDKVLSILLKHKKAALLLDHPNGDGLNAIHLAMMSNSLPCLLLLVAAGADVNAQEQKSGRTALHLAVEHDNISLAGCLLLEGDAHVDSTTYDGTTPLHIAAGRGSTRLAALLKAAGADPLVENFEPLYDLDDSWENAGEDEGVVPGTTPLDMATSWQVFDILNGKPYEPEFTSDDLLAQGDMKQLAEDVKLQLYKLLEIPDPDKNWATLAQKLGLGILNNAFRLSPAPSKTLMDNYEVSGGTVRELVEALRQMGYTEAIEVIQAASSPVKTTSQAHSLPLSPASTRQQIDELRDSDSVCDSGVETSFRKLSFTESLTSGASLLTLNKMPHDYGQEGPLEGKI

Turning to `Cc1oc(-c2ccccc2)nc1CCOc1cccc2c1ccn2CCC(=O)O`, the AC50 in [1] is 69.9 µM (active); in assay [2], 85.6 µM (active); in assay [3], 93.1 µM (active); in assay [4] it was 82 µM (active); in assay [5] it was 77.6 µM (active); in [6], 88.5 µM (active). Further, the concentration at half-maximal activity (AC50) in assay [8] is 79.2 µM (active); in [9] it was 0.0309 µM (active); in assay [10], 90.1 µM (active); in assay [11], 82.1 µM (active); with MYC, MYC (gene 4609) it was 81.9 µM (active); in assay [16], 79.6 µM (active). For the same compound, the concentration at half-maximal activity (AC50) in [17] was 1.1 µM (active). Also, the result in assay [7], in assay [12], in assay [13], in [14] and in assay [15] was inactive.

With `COc1ccc(S(=O)(=O)N2C(=O)[C@@](c3ccccc3OC)(N3C[C@H](O)C[C@H]3C(=O)N(C)C)c3cc(Cl)ccc32)c(OC)c1`, the AC50 was 81.9 µM (active) in [1]; 21.6 µM (active) in assay [2]; 37.2 µM (active) in assay [3]; 58.2 µM (active) in assay [4]; 13.2 µM (active) in assay [5]; 15.8 µM (active) in assay [8]. Besides, the AC50 in [9] is 12.1 µM (active); in assay [10] it was 50 µM (active); in assay [11] it was 50 µM (active); in the assay with MYC, MYC (gene 4609) it was 76.5 µM (active); in assay [18], 50 µM (active); in [12], 21.5 µM (active). In addition, the AC50 was 32.4 µM (active) in assay [14], 16.8 µM (active) in assay [15], 20.5 µM (active) in assay [16] and 13.9 µM (active) in assay [17]. In addition, the result in assay [6] and in assay [7] was inactive.

On to `NS(=O)(=O)c1cc2c(cc1Cl)NCNS2(=O)=O`, for which the outcome in assay [1], in assay [2], in assay [3], in assay [4], in assay [5] and in assay [6] was inactive. The outcome is “inactive” in assay [7]; “inactive” in [8]; “inactive” in assay [9]; “inactive” in assay [10]; “inactive” in assay [11]; “inactive” in the assay with MYC, MYC (gene 4609). The outcome in [12], in assay [14], in assay [15], in [16] and in assay [17] was inactive.

Take `C=CCc1ccc(O)c(OC)c1`: the call in assay [1], in [2], in [3], in [4], in assay [5] and in assay [6] was inactive. For the same compound, the outcome in assay [7] was “inactive”; in [8], “inactive”; in [9] it was “inactive”; in assay [10], “inactive”; in [11], “inactive”; with MYC, MYC (gene 4609), “inactive”. In addition, the result in assay [12], in assay [14], in [15], in [16] and in [17] was inactive.

The record behind these values is PubChem BioAssay (EPA / NIEHS).
